Measurements reported in PubChem BioAssay (Tox21).
Values without a mark were called inactive. Inconclusive results are not listed. Calls of active or inactive are those of the source. Unless noted, the call rests on the fitted dose curve.

Test: qHTS assay to identify small molecule agonists of H2AX - cell viability counter screen (AID 1224847);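 further: wild-type CHO-K1 cells; top concentration of the series differs between compounds; nearly all actives have a fitted effect of over 30% in size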
Details: CHO-K1 viability, CellTiter-Glo luminescence, 3 h; series mostly up to 154 µM; activity change, negative = cytotoxicity: at the top concentration
Procedure, shortened: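 For this counter screen, overnight-attached CHO-K1 cells received test compounds (15 concentrations, 0.76% DMSO final); 3 hr later at 37C, CellTiter-Glo reagent was added and luminescence recorded after 30 min at room temperature.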
On the % scale 0 is the no-effect control and ±100 the full control effect.

| SMILES | activity change, negative = cytotoxicity |
| --- | --- |
| C[C@H](CCC(=O)NCC(=O)O)[C@H]1CC[C@H]2[C@@H]3[C@H](O)C[C@@H]4C[C@H](O)CC[C@]4(C)[C@H]3C[C@H](O)[C@]12C | -1.34% |
| CCCOC(=O)CCCCC(=O)OCCC | 1.97% |
| CN(C)CCOCCN(C)CCO | -1.2% |
| CC(C)SCc1ccco1 | 2.73% [at 70.9 µM] |
| CCNC(=O)NCCCOc1cccc(CN2CCCCC2)c1 | -5.42% [at 70.9 µM] |
| COc1cc(C=O)ccc1OC(=O)C(C)C | 3.31% |
| O=C(Oc1ccccc1C(=O)O)c1ccccc1O | 5.88% [at 70.9 µM] |
| CCCCCCCCCCCCCCCCCCN(C)C | 0.735% [at 70.9 µM] |
| O=C(O)CCNC(=O)c1ccccc1 | 4.52% [at 70.9 µM] |
| CC(=O)Nc1ncc([N+](=O)[O-])s1 | 1.98% [at 70.9 µM] |
| COc1cccc2sc(N)nc12 | -1.8% |

Test: qHTS assay to identify small molecule antagonists of the estrogen related receptor (ERR) signaling pathway from Tox21 library (AID 1224848; active means well fitted inhibition curve with a large enough effect in the repeat runs; further: nearly all actives have a fitted effect of over 50% in size; further: potency means the concentration at half of the fitted maximal effect)
Details: ERR reporter cell line, luciferase antagonist mode, 18 h; series mostly up to 92.4 µM; activity, negative = inhibition: at the top concentration
Procedure, shortened: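 Quantitative high-throughput format: ERR reporter cells (2,000/well) pre-incubated 6 h, treated 18 h at 37 C with compounds in DMSO alongside positive and negative controls, then read by ONE-Glo luminescence.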

| SMILES | activity, negative = inhibition | Potency |
| --- | --- | --- |
| CC(=O)Nc1ccc(C)cc1 | 8.65% |  |
| CCC1COC(=O)O1 (stereo unspecified) | -7.94% |  |
| C[CH2][Ge]([Cl])([CH2]C)[CH2]C | -2.19% |  |
| Cc1cccc(Nc2ccncc2S(=O)(=O)NC(=O)NC(C)C)c1 | 8.15% [at 42.5 µM] |  |
| Oc1ccccc1Cc1ccccc1O | -2.93% |  |
| CCCCCN(CCCOC)C(=O)C(CCC(=O)O)NC(=O)c1ccc(Cl)c(Cl)c1 (stereo unspecified) | 7.72% [at 42.5 µM] |  |
| NS(=O)(=O)c1ccccc1OC(F)(F)F | 3.49% |  |
| CC(=O)OCCCc1ccccc1 | 4.06% |  |
| CN[C@@H]1[C@@H](O)[C@@H](O[C@@H]2[C@H](O)[C@H](O[C@H]3OC(CN)=CC[C@H]3N)[C@@H](N)C[C@H]2N)OCC1(C)O (stereo partly specified) | 5.78% [at 42.5 µM] |  |
| CCC(C)(C)C1CCC(=O)CC1 | 12.2% |  |
| Cc1ccccc1C | 0% |  |
| NC(=O)NNC(N)=O | 11.4% |  |
| CCCCCCCCCCCCCCCC(=O)NCCO | 11.2% [at 42.5 µM] |  |
| O=C(O)c1ccc(OCCN2CCCCC2)cc1 | 9.77% [at 42.5 µM] |  |
| C=CCOc1c(Br)cc(Br)cc1Br | 9.21% |  |
| O=CN1CCOCC1 | 8.89% |  |
| CCCCCCCCOC(C)=O | -0.969% |  |
| CC(C)COC(=O)COc1ccc(Cl)cc1Cl | 14.6% |  |
| CCCCC(C)C(=O)O (stereo unspecified) | -0.474% |  |

| SMILES | activity, negative = inhibition | Potency |
| --- | --- | --- |
| CCCCCCCCCCCCCCCCI | 4.33% [at 19 µM] |  |
| COc1ccc(NS(=O)(=O)c2ccc(N)cc2)nn1 | 12.3% [at 42.5 µM] |  |
| O=c1[nH]c(=O)c2ccccc2o1 | 1.23% [at 42.5 µM] |  |
| CNCc1ccccc1 | 10.3% [at 42.5 µM] |  |
| O=C(COCCOCCOCC(=O)Nc1c(I)cc(I)c(C(=O)O)c1I)Nc1c(I)cc(I)c(C(=O)O)c1I | 2.34% [at 42.5 µM] |  |
| CCCCCCCCCCC | -13% |  |
| C=CCOc1c(Br)cc(C(C)(C)c2cc(Br)c(OCC=C)c(Br)c2)cc1Br |  | 29.9 µM (active) |
| O=C(O)/C=C/c1ccccc1 | 12.5% |  |
| C[C@H](CCC(=O)NCC(=O)O)[C@H]1CC[C@H]2[C@@H]3[C@H](O)C[C@@H]4C[C@H](O)CC[C@]4(C)[C@H]3C[C@H](O)[C@]12C | -8.7% |  |
| CCCOC(=O)CCCCC(=O)OCCC | 2.66% |  |
| CN(C)CCOCCN(C)CCO | 1.66% |  |
| CC(C)SCc1ccco1 | -5.42% [at 42.5 µM] |  |
| CCNC(=O)NCCCOc1cccc(CN2CCCCC2)c1 | 14.4% [at 42.5 µM] |  |
| COc1cc(C=O)ccc1OC(=O)C(C)C | -7.32% |  |
| O=C(Oc1ccccc1C(=O)O)c1ccccc1O | 1.68% [at 42.5 µM] |  |
| CCCCCCCCCCCCCCCCCCN(C)C | 0.848% [at 42.5 µM] |  |
| O=C(O)CCNC(=O)c1ccccc1 | 10.9% [at 42.5 µM] |  |
| CC(=O)Nc1ncc([N+](=O)[O-])s1 | 20.6% [at 42.5 µM] |  |
| COc1cccc2sc(N)nc12 | 2.65% |  |

Test: qHTS assay to identify small molecule agonists of the estrogen related receptor (ERR) signaling pathway from Tox21 library (AID 1224849); further: nearly all actives have a fitted effect of over 15% in size
Details: ERR reporter cell line, ONE-Glo luciferase, 18 h; series mostly up to 92.4 µM; activity change, positive = activation: at the top concentration
Procedure, shortened: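 Luminescence readout (ONE-Glo, 30 min RT) after 18 h compound exposure at 37 C of NTP-supplied ERR reporter cells; cells were plated 6 h before compound addition by pin tool.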

| SMILES | activity change, positive = activation |
| --- | --- |
| CC(=O)Nc1ccc(C)cc1 | 6.28% |
| CCC1COC(=O)O1 (stereo unspecified) | -4.94% |
| C[CH2][Ge]([Cl])([CH2]C)[CH2]C | -1.22% |
| Cc1cccc(Nc2ccncc2S(=O)(=O)NC(=O)NC(C)C)c1 | 4.3% [at 42.5 µM] |
| Oc1ccccc1Cc1ccccc1O | -4.57% |
| CCCCCN(CCCOC)C(=O)C(CCC(=O)O)NC(=O)c1ccc(Cl)c(Cl)c1 (stereo unspecified) | 4.9% [at 42.5 µM] |
| NS(=O)(=O)c1ccccc1OC(F)(F)F | 1.34% |
| CC(=O)OCCCc1ccccc1 | 2.82% |
| CN[C@@H]1[C@@H](O)[C@@H](O[C@@H]2[C@H](O)[C@H](O[C@H]3OC(CN)=CC[C@H]3N)[C@@H](N)C[C@H]2N)OCC1(C)O (stereo partly specified) | 3.87% [at 42.5 µM] |
| CCC(C)(C)C1CCC(=O)CC1 | 8.05% |
| Cc1ccccc1C | 0% |
| NC(=O)NNC(N)=O | 6.8% |
| CCCCCCCCCCCCCCCC(=O)NCCO | 7.13% [at 42.5 µM] |
| O=C(O)c1ccc(OCCN2CCCCC2)cc1 | 5.71% [at 42.5 µM] |
| C=CCOc1c(Br)cc(Br)cc1Br | 6.13% |
| O=CN1CCOCC1 | 7.17% |
| CCCCCCCCOC(C)=O | 1.21% |
| CC(C)COC(=O)COc1ccc(Cl)cc1Cl | 7% |
| CCCCC(C)C(=O)O (stereo unspecified) | -0.314% |

| SMILES | activity change, positive = activation |
| --- | --- |
| CCCCCCCCCCCCCCCCI | 2.23% [at 19 µM] |
| COc1ccc(NS(=O)(=O)c2ccc(N)cc2)nn1 | 6.98% [at 42.5 µM] |
| O=c1[nH]c(=O)c2ccccc2o1 | 0.689% [at 42.5 µM] |
| CNCc1ccccc1 | 6.69% [at 42.5 µM] |
| O=C(COCCOCCOCC(=O)Nc1c(I)cc(I)c(C(=O)O)c1I)Nc1c(I)cc(I)c(C(=O)O)c1I | 1.33% [at 42.5 µM] |
| CCCCCCCCCCC | -6.3% |
| C=CCOc1c(Br)cc(C(C)(C)c2cc(Br)c(OCC=C)c(Br)c2)cc1Br | -31.5% [at 42.5 µM] |
| O=C(O)/C=C/c1ccccc1 | 9.59% |
| C[C@H](CCC(=O)NCC(=O)O)[C@H]1CC[C@H]2[C@@H]3[C@H](O)C[C@@H]4C[C@H](O)CC[C@]4(C)[C@H]3C[C@H](O)[C@]12C | -6.2% |
| CCCOC(=O)CCCCC(=O)OCCC | 2.01% |
| CN(C)CCOCCN(C)CCO | 5.87% |
| CC(C)SCc1ccco1 | -3.63% [at 42.5 µM] |
| CCNC(=O)NCCCOc1cccc(CN2CCCCC2)c1 | 7.12% [at 42.5 µM] |
| COc1cc(C=O)ccc1OC(=O)C(C)C | -5.42% |
| O=C(Oc1ccccc1C(=O)O)c1ccccc1O | 1.31% [at 42.5 µM] |
| CCCCCCCCCCCCCCCCCCN(C)C | 0.474% [at 42.5 µM] |
| O=C(O)CCNC(=O)c1ccccc1 | 6.15% [at 42.5 µM] |
| COc1cccc2sc(N)nc12 | 2.23% |
